# In PubChem BioAssay (EPA / NIEHS):
# Some structures have more than one record in an assay (separate samples or runs), and their calls can disagree. The source made the active and inactive calls. Rule for the calls: active = hit-call score of the fitted dose curve at least 0.9, where 1 is the maximum; inactive = score below 0.9.
# Read-out: E-selectin (Homo sapiens) (UniProt P16581)
# Assay: BSK_SAg_Eselectin: BioMAP Diversity Plus: SAg Assay for Eselectin Biomarker Activity (AID 2283091)
# Details: primary human HUVEC with PBMC; actives raise or lower the signal
# Procedure: BSK_SAg is a cell-based, multiplexed-readout assay that uses umbilical vein endothelium and peripheral blood mononuclear cells, a human vascular primary cell co-culture, with measurements taken at 24 hours after chemical dosing in a 96-well plate.BSK_SAg_Eselectin is an assay component measured in the BSK_SAg assay. It measures E-selectin antibody related to regulation of gene expression using ELISA technology.Data from the assay component BSK_SAg_Eselectin was analyzed into 1 assay endpoint. This assay endpoint, BSK_SAg_Eselectin, was analyzed with bidirectional fitting relative to DMSO as the negative control and baseline of activity. Using a type of binding reporter, gain or loss-of-signal activity can be used to understand changes in the signaling as they relate to the gene SELE. Furthermore, this assay endpoint can be referred to as a primary readout, because this assay has produced multiple assay endpoints where this one serves a signaling function. To generalize the intended target to other relatable targets, this assay endpoint is annotated to the cell adhesion molecules intended target family, where the subfamily is selectins.
# The levels of cell surface (or secreted, indicated by the prefix "s") biomarker endpoints were measured by ELISA. Overt cytotoxicity to cells in confluent adherent cultures (all systems other than the BT system) was assessed by measuring total protein levels using sulforhodamine B (SRB) staining in parallel cultures at the time of biomarker measurements, indicated as SRB endpoints. For proliferation assays for adherent cell types, individual cell types are cultured at sub-confluence and relative cell numbers quantified by SRB staining at time points optimized for each system (48 h: 3C and CASM3C systems; 72 h: BT and HDF3CGF systems; 96 h: SAg system). SRB was performed by staining cells with 0.1% SRB after fixation with 10% TCA and reading wells at 560 nm.Viability and proliferation of PBMC (T cells) was quantified by Alamar Blue reduction for the SAg and BT systems. For PBMC viability (referred to as PBMC Cytotoxicity within the assay endpoint names), cells were plated (75,000/well in a 96-well plate) and then chemical samples added for 1 h before addition of activators, SEB and TSST-1 (20 ng/mL final concentration each). Cells were incubated for 90 h. Then, Alamar Blue (20 uL/well) (Invitrogen, Cat DAL1100) was added for 6 h, and the plates were read with a fluorescence microplate reader at 546/580 nm (excitation/emission). For PBMC proliferation, cells were plated and activated as above but incubated for only 16 h prior to addition of Alamar Blue. Plates were read after 6 h.
# Sequence of E-selectin (Homo sapiens) (P16581 whole entry, looked up): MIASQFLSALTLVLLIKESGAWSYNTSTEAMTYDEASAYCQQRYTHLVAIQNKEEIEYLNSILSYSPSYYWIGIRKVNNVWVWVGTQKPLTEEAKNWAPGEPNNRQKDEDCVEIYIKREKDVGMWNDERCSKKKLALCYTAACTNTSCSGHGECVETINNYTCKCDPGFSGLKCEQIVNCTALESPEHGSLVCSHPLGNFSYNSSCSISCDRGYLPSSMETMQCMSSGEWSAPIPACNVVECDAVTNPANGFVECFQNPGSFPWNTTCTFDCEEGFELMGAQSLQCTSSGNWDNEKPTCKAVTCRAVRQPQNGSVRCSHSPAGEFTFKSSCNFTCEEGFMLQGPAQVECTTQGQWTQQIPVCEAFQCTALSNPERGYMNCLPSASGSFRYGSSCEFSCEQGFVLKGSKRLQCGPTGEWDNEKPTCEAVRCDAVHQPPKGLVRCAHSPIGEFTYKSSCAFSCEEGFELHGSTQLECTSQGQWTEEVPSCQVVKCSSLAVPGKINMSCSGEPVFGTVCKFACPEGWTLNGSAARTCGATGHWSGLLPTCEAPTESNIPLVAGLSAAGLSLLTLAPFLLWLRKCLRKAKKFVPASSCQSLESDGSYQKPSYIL
Structure (SMILES),outcome,AC50
CN(C)N=O,inactive,–
CCC(C)(C)c1ccc(O)c(C(C)(C)CC)c1,–,9.83 µM (active)
O=S(=O)(c1ccc(Cl)cc1)c1ccc(Cl)cc1,inactive,–
ClC1=C(Cl)[C@]2(Cl)[C@H]3[C@H]([C@H]4C=C[C@H]3C4)[C@@]1(Cl)C2(Cl)Cl,inactive,–
Oc1ccc(-c2ccccc2)cc1,inactive,–
CC(C)c1ccc(CO)cc1,inactive,–
OCc1ccco1,inactive,–
COC(=O)c1sccc1S(=O)(=O)NC(=O)Nc1nc(C)nc(OC)n1,inactive,–
Oc1c(I)cc(I)cc1I,–,14.7 µM (active)
O=C(OC1CCCCC1)c1ccccc1C(=O)OC1CCCCC1,–,29.8 µM (active)
CCOP(=S)(OCC)Oc1ccc(S(C)=O)cc1 (stereo not given),inactive,–
ClC1(Cl)C2(Cl)C3(Cl)C4(Cl)C(Cl)(Cl)C5(Cl)C3(Cl)C1(Cl)C5(Cl)C24Cl (stereo not given),inactive,–
CC(C)(OO)c1ccccc1,inactive,–
Nc1ncc([N+](=O)[O-])s1,inactive,–
O=C(Nc1ccc2[nH]ccc2c1)c1cc2cc(F)ccc2n1Cc1cccc(F)c1,–,12.8 µM (active)
CC(C)CCCCCCOC(=O)c1ccccc1C(=O)OCCCCCCC(C)C,–,0.016 µM (active)
COP(=S)(OC)Oc1ccc(Sc2ccc(OP(=S)(OC)OC)cc2)cc1,–,30.4 µM (active)
CC(=O)C(Cl)C(=O)N(C)C (stereo not given),–,25.4 µM (active)
COc1cc(-c2ccc(N)c(OC)c2)ccc1N,–,11.8 µM (active)

Structure (SMILES),outcome,AC50
CCCCCCCCC(=O)NCc1ccc(O)c(OC)c1,inactive,–
O=[N+]([O-])c1ccc2c3c(cccc13)CC2,inactive,–
CCN1CCC2(CC1)COc1cc3c(cc12)N(C(=O)c1ccc(-c2ccc(-c4nnc(C)o4)cc2C)cc1)CC3,–,13.3 µM (active)
Nc1ccc(-c2ccc(N)c(Cl)c2)cc1Cl,inactive,–
C[C@]12CCC(=O)C[C@@H]1CC[C@@H]1[C@@H]2CC[C@]2(C)[C@@H](O)CC[C@@H]12,inactive,–
CC(=O)OC(c1ccccc1)C(Cl)(Cl)Cl (stereo not given),inactive,20 µM (active)
CC(C)(c1ccccc1)c1ccc(O)c(C(C)(C)c2ccccc2)c1,–,11.9 µM (active)
O=[N+]([O-])c1ccc(O)c([N+](=O)[O-])c1,inactive,–
CCSC(C)CC1CC(=O)C(C(CC)=NOC/C=C/Cl)=C(O)C1 (stereo not given),inactive,–
CCNc1nc(NC(C)(C)C)nc(SC)n1,inactive,–
CCC(=O)C(CC(C)N(C)C)(c1ccccc1)c1ccccc1 (stereo not given),inactive,–
O=C(O)C(F)(F)C(F)(F)C(F)(F)C(F)(F)C(F)(F)C(F)(F)C(F)(F)C(F)(F)C(F)(F)C(F)(F)F,inactive,35.3 µM (active)
CC(C)(C)c1cc(O)ccc1O,–,5.56 µM (active)
O=C1C2(Cl)C3(Cl)C4(Cl)C(Cl)(Cl)C5(Cl)C3(Cl)C1(Cl)C5(Cl)C24Cl (stereo not given),–,19.3 µM (active)
COP(=S)(OC)Oc1c(Cl)cc(C)cc1Cl,inactive,–
C(=NC1CCCCC1)=NC1CCCCC1,–,3.97 µM (active)
O=C(O)C(F)(F)C(F)(F)C(F)(F)C(F)(F)C(F)(F)C(F)(F)F,inactive,–
CCOP(=S)(OCC)SCSP(=S)(OCC)OCC,–,15.2 µM (active)
O=c1[nH]c(=O)[nH]c(=O)[nH]1,inactive,–
